# Data from PubChem BioAssay (Tox21).
# “And” between values parts separate entries of the source, which are not always exact repeats. Identical values can stand only once. Inconclusive results are not listed. Unmarked numbers belong to inactive results. The source made the active and inactive calls. Calls follow the shape of the dose curve; as a rule, active = well fitted cell-killing curve with a large enough effect in the repeat runs; inconclusive = weak or mixed curves, or effect the other way; inactive = no such curve, though single readings can be large or run the other way.
# Experiment: qHTS assay for identifying genotoxic compounds that show differential cytotoxicity against isogenic chicken DT40 cell lines with known DNA damage response pathways - wild type cell line (AID 743012); also: nearly all actives have a fitted effect of over 60% in size
# Details: DT40 wild type chicken cells viability, CellTiter-Glo, 40 h; series mostly up to 68.4 µM; activity change, negative = cytotoxicity: at the top concentration
# Text: U.S. Tox21 Program National Center for Advancing Translational Sciences [NCATS] NIH Chemical Genomics Center [NCGC] U.S. Environmental Protection Agency [EPA] National Institutes of Environmental Health Sciences [NIEHS] National Toxicology Program [NTP] U.S. Food and Drug Administration [FDA] Tox21 Assay Overview: DNA repair pathways play a critical role in cellular homeostasis by repairing DNA damage induced by endogenous processes and xenobiotics. Isogenic chicken DT40 cell lines deficient in different DNA repair pathways can be used to identify genotoxic compounds and aid in characterizing the nature of the DNA damage induced. Two DNA repair-deficient cell lines with disrupted genes, Rad54/Ku70 or Rev3, were used to screen the Tox21 10K compound library. Possible genotoxicity was based on the presence of a significant increase in cytotoxicity in one or more of the DNA repair-deficient cell lines compared to that observed in the parental DNA repair-proficient cell line. CellTiter Glo viability assay (Promega, Madison, WI) was used to measure cell viability in these cells after compound treatment. This assay includes the data from the wild type cell line.
# Tox21 Assay Protocol Summary: 300 DT40 wild type cells in 5 uL/well were dispensed into white, solid-bottom 1536-well plates using a Multidrop Combi (ThermoFisher Scientific, Waltham, MA) dispenser. After the assay plates were incubated at 37 C/5% CO2 for approximately 0.5 hour, 23 nL of compounds dissolved in DMSO, positive controls or DMSO only was transferred into the assay plate by a pintool work station (Kalypsys, San Diego, CA). The assay plates were incubated at 37 C/5% CO2 for 40 hours. After 5 uL per well of CellTiter-Glo reagent was added into each well of the assay plates, the plates were incubated for 30 min at room temperature and the luminescence intensity of the plates was measured using a ViewLux (PerkinElmer, Shelton, CT) plate reader.
# % is scaled to controls: 0 for no effect and ±100 for the full control effect; potency is read from the fitted curve at half-maximal effect.
Compound,"activity change, negative = cytotoxicity",Potency
CC(=O)OCC(=O)[C@@]1(O)CC[C@H]2[C@@H]3CCC4=CC(=O)CC[C@]4(C)[C@H]3C(=O)C[C@@]21C,-0.0134%,
CN(C)CCCN1c2ccccc2CCc2ccc(Cl)cc21,,7.5 µM (active) and 6.11 µM (active)
C[N+](C)(C)CCCCCC[N+](C)(C)C,-0.308%,
C[C@@H]1CCN(C(=O)[C@H](CCCN=C(N)N)NS(=O)(=O)c2cccc3c2NC[C@H](C)C3)[C@@H](C(=O)O)C1,2.07%,
CCN(Cc1ccncc1)C(=O)C(CO)c1ccccc1 (stereo not given),1.26%,
CCCN1CCCC[C@H]1C(=O)Nc1c(C)cccc1C,-17.4%,
CN1CCCC1,4.65%,
NS(=O)(=O)c1cc(C(=O)O)cc(N2CCCC2)c1Oc1ccccc1,11.2% [at 31.4 µM],
NC(=O)c1cn(Cc2c(F)cccc2F)nn1,-3.38%,
CCOC(=O)C(=O)OCC,-7.37%,
COc1ccc(CCN(C)CCCC(C#N)(c2cc(OC)c(OC)c(OC)c2)C(C)C)cc1OC (stereo not given),,16.8 µM (active)
C[C@](N)(Cc1ccc(O)cc1)C(=O)O,-0.0439%,
COC(=O)CCSCCC(=O)OC,0.24%,
NC(=O)c1ccc([N+](=O)[O-])cc1,3.86%,
O=C(O)CCCl,5.81% [at 95 µM],
NCCc1cnc[nH]1,6.73%,
COc1nc(N)nc2c1ncn2[C@@H]1O[C@H](CO)[C@@H](O)[C@@H]1O,19.2%,
O=C1CCCN1C1CCCCC1,-9.09%,
CCCCNC(=O)NCCCC,-5.18%,
C=COCC1CCC(CO)CC1 (stereo not given),0.0081%,

Compound,"activity change, negative = cytotoxicity",Potency
CCOC(C)(C)C,2% [at 95 µM],
N=C(N)c1ccccc1,-0.614%,
CCO/C([O-])=N/c1c[n+](N2CCOCC2)no1,4.32% [at 31.4 µM],
O=C1OC(=O)C2CCCCC12 (stereo not given),7.94%,
Cc1[nH]c(=O)c(C#N)cc1-c1ccc2nccn2c1,8.33%,
C=CCS(=O)(=O)O,20.6%,
O=c1n(CCO)c(=O)n(CCO)c(=O)n1CCO,-11% [at 95 µM],
O=C1CC2CC1C1CCCC21 (stereo not given),3.12%,
CC(=O)Nc1ccc(S(N)(=O)=O)cc1,9.36%,
C[C@H]1C[C@@H](O)CC(C)(C)C1,2.81%,
CCOC(=O)CCC(C)=O,-8.93%,
CC1(C)CO[C@@H](CC(=O)O)CN1,2.16%,
O=Cc1cccc([N+](=O)[O-])c1,19.8%,
COCCCOCCCOC,20.9%,
CC(=O)OCC(=O)[C@@]1(O)CCC2C3CCC4=CC(=O)CC[C@]4(C)C3[C@@H](O)C[C@@]21C (stereo not given in full),0.351%,
CCN1CCC[C@H]1CNC(=O)c1c(O)c(Cl)cc(Cl)c1OC,-5.55%,
CN1CCN(c2cc3c(cc2F)c(=O)c(C(=O)O)cn3-c2ccc(F)cc2)CC1,,23.7 µM (active)
COC(=O)[C@@H](N)Cc1ccc(O)c(O)c1,,29.8 µM (active)
Cc1cc2c(cc1S(N)(=O)=O)S(=O)(=O)CCC2,20.2% [at 31.4 µM],
OCCCC1CCCCC1,-0.309%,
